From PubChem BioAssay AID624330 (Southern Research Specialized Biocontainment Screening …, 2012) come the findings set out here.

Broadly, the inhibition is the drop in the measured response relative to a control, in per cent.

Hit rate of the full screen: of about 340,000 compounds, about 2,100 (0.62%) were called active. These entries were drawn from the full list. Entries with a potency or affinity are not part of this list. Unmarked numbers belong to inactive results.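 Rule for the calls: active = first-screen hits whose inhibition reached a set limit at any dose in the follow-up dose series; inconclusive = inhibition above the set first-screen limit but never retested; inactive = the rest.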

In this test the target is Rac GTPase-activating protein 1 (Homo sapiens) (UniProt Q9H0H5). The test is described as follows: MgcRacGAP GTPase-activating activity inhibitors, confirmation, biochemical, ADP Hunter fluorescence, primary and confirmatory (AID 624330).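 Note: fluorescence reports GDP produced by GAP-driven GTP hydrolysis.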 To be noted: MgcRacGAP-stimulated Rac1 GTP hydrolysis, at 30 µM, stronger effect = higher value, GST-tagged Rac1 F28L mutant substrate.
Sequence of Rac GTPase-activating protein 1 (Homo sapiens) (Q9H0H5 whole entry, looked up): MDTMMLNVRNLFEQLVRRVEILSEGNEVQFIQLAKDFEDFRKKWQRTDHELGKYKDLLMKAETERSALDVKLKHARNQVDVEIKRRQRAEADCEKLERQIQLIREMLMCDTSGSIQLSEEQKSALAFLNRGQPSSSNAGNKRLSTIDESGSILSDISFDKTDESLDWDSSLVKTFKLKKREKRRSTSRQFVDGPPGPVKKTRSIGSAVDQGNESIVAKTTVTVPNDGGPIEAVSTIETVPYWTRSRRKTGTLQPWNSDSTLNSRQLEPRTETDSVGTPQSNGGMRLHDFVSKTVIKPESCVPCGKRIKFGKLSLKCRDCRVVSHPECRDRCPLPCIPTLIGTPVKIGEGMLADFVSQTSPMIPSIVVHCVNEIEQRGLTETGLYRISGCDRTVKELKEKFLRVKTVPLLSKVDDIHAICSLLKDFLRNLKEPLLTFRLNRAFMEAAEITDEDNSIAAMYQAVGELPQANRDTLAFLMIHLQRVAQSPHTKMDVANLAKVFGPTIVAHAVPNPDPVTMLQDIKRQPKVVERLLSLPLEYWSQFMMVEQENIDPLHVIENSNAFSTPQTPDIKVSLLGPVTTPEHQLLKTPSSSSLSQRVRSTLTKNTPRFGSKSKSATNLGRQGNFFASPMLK
Turning to `CC(=O)c1c(Nc2cccc(F)c2)oc(C)cc1=O`, the inhibition was 8.68%.

As for `CCc1ccc(Nc2oc(C)cc(=O)c2C(C)=O)cc1`, the inhibition was 2.6%. Under `O=C(c1cccc(NS(=O)(=O)c2ccc(Br)cc2)c1)N1CCN(c2ccccc2O)CC1` stands -1.11%.

On to `CC(O)CNc1nc2ccccc2n1CC(=O)NC12CC3CC(CC(C3)C1)C2` (configuration not stated), for which the inhibition is -6.35%. Under `O=C(Nc1ccccc1)c1cccc(NC(=O)c2ccco2)c1` stands 11.5%. Under `O=[N+]([O-])c1ccccc1OCCOc1ccccc1[N+](=O)[O-]` stands 7.67%; under `O=[N+]([O-])c1ccccc1OCCCNCc1ccccc1`, 21.2%; under `CCc1cc(OCCCCNCc2ccccc2)ccc1Cl`, 28.9%.

As to `CCCOc1ccc(OCCOCCNCc2ccccc2)cc1`, the inhibition was 19.2%. Then `CCOc1ccc(OCCOCCNCCOC)cc1`, with 12.8%. On to `Clc1cccc(Cl)c1OCCOCCNCc1ccccc1`, for which the inhibition is 22.1%. Under `Cc1cc(Cl)cc(C)c1OCCNCc1ccccc1` stands 26.3%. Then `Cc1cc(OCCOCCN(C)C)ccc1Cl`, with 9.69%; and `CC1(c2nnc(-c3cccc(Cl)c3)o2)CC(c2ccccc2)=NO1` (configuration not stated), with 6.54%; and `CCN(CC)CCCNC(=O)C1CCCN(c2nnc(N3CCCC3=O)s2)C1` (configuration not stated), with 8.15%. Turning to `Cc1ccccc1C(=O)N1CCC(C(=O)Nc2ccccn2)CC1`, the inhibition was 3.54%.

`CC1CCCC(C)N1CC(O)COC1CCC(C(C)(C)C)CC1` (configuration not stated): the inhibition was 8.37%. Then `CC(C)(C)c1cccc(OCCCSc2ncccn2)c1`, with 4.61%. Consider `O=C(N/C(=C/c1ccc(Br)cc1)C(=O)N1CCCCC1)c1ccccc1F`, for which the inhibition is 8.71%. Consider `Cc1cc(C)c(OCCCNCc2ccccc2)c(Br)c1`, for which the inhibition was 26.8%. Under `C=CCNCCCCOc1c(Cl)cc(C)cc1Br` stands 29.7%. For the compound `Cc1cc(Cl)c(OCCCNCc2ccccc2)c(Br)c1`, the inhibition was 30.3%.

Consider `COCCNCCCCOc1c(Cl)cc(C)cc1Br`, for which the inhibition was 27.8%. Then `Cc1ccc(OCCNCc2ccccc2)c(C)c1`, with 20.6%; and `Cc1cc(C)c(C)c(OCCOCCNCc2ccccc2)c1`, with 17.1%; and `Cc1cc(C(=O)CSc2ccc3c(c2)OCCO3)c(C)n1C1CC1`, with 6.62%. Then `COc1ccc(C(=O)/C=C/c2ccccc2OC)c(OC(=O)c2ccc([N+](=O)[O-])cc2)c1`, with 8.99%; and `COc1cccc(C2C(C(=O)c3cccs3)=C(O)C(=O)N2CCN2CCOCC2)c1` (configuration not stated), with -8.26%; and `O=C(NCc1ccccc1Cl)C1CCC(=O)N1Cc1ccc(F)cc1` (configuration not stated), with 11.4%. For `CN(CCOc1ccccc1)C(=S)Nc1ccc(OC(F)F)cc1`, the inhibition is 5.1%. Under `O=C(c1ccc(Cl)cc1)N1CCN(C(=O)C2CCCCC2)CC1` stands 7.43%. Then `O=C1N/C(=C\c2ccccc2)C(O)=C1C=NCc1ccccc1`, with 3.17%; and `O=C1N/C(=C/c2ccc(Br)cc2)C(O)=C1C=NCc1ccccc1`, with 3.27%; and `COc1cc(NC(=O)CN2CCC(C(N)=O)(N3CCCCC3)CC2)c(OC)cc1Cl`, with 0.16%. Under `COc1cc(/C=N/NC(=O)c2c(-c3ccccc3)noc2C)cc(OC)c1OC` stands 7.95%; under `CCOc1ccc(/C=N/NC(=O)c2c(-c3ccccc3)noc2C)cc1`, 10.9%. Consider `CCCOc1ccc(/C=N/NC(=O)c2c(-c3ccccc3)noc2C)cc1OC`, for which the inhibition was 7.42%. Then `Cc1onc(-c2ccccc2)c1C(=O)N/N=C/c1cccc(O)c1`, with 8.34%.

Take `CCOC(=O)c1c(C)n(C)c2cc(Br)c(C)cc12`: the inhibition was -1.61%. Then `CCc1nnc(NS(=O)(=O)c2ccc(N=Cc3c(C)[nH]n(-c4cccc(Cl)c4)c3=O)cc2)s1`, with 9.47%. Then `Cc1nn(C)cc1CNC(=O)c1ccccc1Br`, with -6.9%; and `CC(Oc1ccc2ccc(=O)oc2c1)C(=O)c1ccccc1` (configuration not stated), with 8.03%; and `NCCNC(=O)c1c(NC(=O)c2ccccc2)sc2c1CCCC2`, with 10.3%. Under `CN(C)CCNC(=O)c1c(NC(=O)c2ccccc2)sc2c1CCCC2` stands 11.8%; under `CCCC(=O)Nc1cc(C)c(NC(=O)c2ccncc2)cn1`, 1.4%; under `CCOc1ccccc1NC(=O)COC(=O)C1CCC1`, 6.3%. In the case of `O=C1CCCC(=O)C1=Cc1c[nH]c2ccccc12`, the inhibition is 8.99%.

As for `O=C1OC2(CCCC2)OC(=O)C1=Cc1c[nH]c2ccccc12`, the inhibition is 10.5%.

On to `O=C(O)Cn1cc(/C=C2/NC(=O)N(c3ccc(Cl)cc3)C2=O)c2ccccc21`, for which the inhibition was 8.99%.

With `O=C(O)Cn1cc(/C=C2\SC(=O)N(c3ccccc3)C2=O)c2ccccc21`, the inhibition was 0.86%. Then `Clc1ccc(-c2csc(Nc3ccccc3)[n+]2Cc2ccco2)c(Cl)c1`, with 4.62%; and `COC(=O)c1c(C(=O)OC)c2ccccn2c1C(=O)c1ccc([N+](=O)[O-])cc1`, with -6.01%; and `Nc1ccc2sc(N)nc2c1`, with 19.6%. Then `Nc1ccc2nc(-c3ccccc3)sc2c1`, with 4.03%; and `Nc1nc2ccc(Br)cc2s1`, with 1.67%. Consider `Nc1cccc(-c2nc3ccc(N)cc3s2)c1`, for which the inhibition is 10.5%.

`Cc1nc2ccc(N)cc2s1`: the inhibition was 5.78%.

As to `Nc1ccc(-c2nc3cc(N)ccc3s2)cc1`, the inhibition was 7.4%. On to `COc1cccc(NC(=O)CN(C)C(=O)/C=C/c2ccc3ccccc3n2)c1`, for which the inhibition is 0.53%.

Regarding `COc1ccc(-c2nc(N3CCOCC3)nc3n[nH]c(N)c23)cc1`, the inhibition was -3.94%. Then `COc1ccc(CCN(C)C2CCCN(S(=O)(=O)c3ccccc3)C2)cc1OC` (configuration not stated), with 10.3%; and `O=C(CSc1ncn[nH]1)Nc1ccc(Cl)c(Cl)c1`, with 12.3%; and `O=C(O)/C=C/C(=O)Nc1ccc(OCc2ccccc2)cc1`, with 11.5%. Then `CCOc1[nH]n(-c2ccc(Cl)cc2)c(=O)c1C=NCc1cccnc1`, with 7.22%; and `O=C1OCCC1=Cc1ccccc1`, with -4.26%. Under `O=C1OCC/C1=C\c1ccccc1` stands 5.73%; under `CC1CCC/C(=C\Nc2ccc(C(=O)O)cc2)C1=O` (configuration not stated), -1.76%; under `CC1CCCC(=C\c2ccccc2)/C1=N/O` (configuration not stated), 9.75%.

With `O=C(NC1CCS(=O)(=O)C1)c1cnccn1` (configuration not stated), the inhibition was 6.19%. Under `O=C(c1scc2c1CCCC2)N1CCOCC1` stands 5.17%; under `O=C(Nn1c(-c2ccc(Br)cc2)nc2ccccc2c1=O)c1cccnc1`, 2.47%. Then `CCCN(CCC)CC(O)CN1C(=O)NC(C)(C)C1=O` (configuration not stated), with -0.64%; and `COc1ccc(C(=O)CSc2nnc(-c3cccnc3)n2Cc2ccco2)cc1`, with 9.77%; and `CCCCn1c(N)nc2ccccc21`, with 1.51%. Under `CCCCC(=O)NCc1ccc2c(c1)cc(C)n2C` stands 7.65%.

Take `Cc1ccc(N2CC(C(=O)NC(C)CCc3ccccc3)CC2=O)cc1` (configuration not stated): the inhibition is 1.14%. Under `Cc1cc(OCn2ccc(C(=O)O)n2)ccc1Cl` stands 15.5%; under `O=C(c1ccccc1Cl)N1CCN(Cc2ccc3c(c2)OCO3)CC1`, 1.05%; under `CCCNC(=S)N1CCN(Cc2ccc3c(c2)OCO3)CC1`, 23.5%.

Turning to `O=C(c1cccc2ccccc12)N1CCN(Cc2ccccc2F)CC1`, the inhibition is 30.9%.

Regarding `CCNC(=S)N1CCN(Cc2ccc3c(c2)OCO3)CC1`, the inhibition is 3.54%. On to `O=C(c1ccccc1)c1ccccc1C(=O)N1CCN(Cc2ccccc2F)CC1`, for which the inhibition was 15.4%. Then `O=C(O)c1ccccc1C(=O)N1CCN(Cc2ccc3c(c2)OCO3)CC1`, with 6.42%; and `O=C(/C=C/c1cccc(F)c1)N1CCN(c2ccccn2)CC1`, with 6.78%.

In the case of `CCOc1ccc(OCCC(=O)Nc2ccc(N3CCOCC3)cc2N2CCOCC2)cc1`, the inhibition is 4.37%. Under `COC(=O)c1ccsc1NC(=O)CN1CCN(c2ncccn2)CC1` stands -6.48%; under `O=C(CSc1nc2ncc(Cl)cc2[nH]1)N1CCC(Cc2ccccc2)CC1`, 5.18%. As for `O=C(COc1ccccc1[N+](=O)[O-])Nc1cccc(Cl)c1N1CCOCC1`, the inhibition is 9.17%.

Take `COc1ccccc1CNc1cc(C)ccc1C`: the inhibition was -1.27%. Under `COc1ccc(CNc2cc(C)ccc2C)c(OC)c1OC` stands 14.2%; under `COc1cc(CNc2cc(C)ccc2C)cc(OC)c1OC`, 6.31%. Then `COc1cc(OC)c(OC)cc1CNc1cc(C)ccc1OC`, with 14.2%; and `COc1ccccc1CNc1cc(-c2ccccc2)ccc1OC`, with 7.7%; and `COc1cccc(CNc2nn[nH]n2)c1OC`, with 3.59%. Then `O=C(c1nn2c(C(F)(F)F)cc(-c3ccccc3)nc2c1Cl)N1CCN2CCCC2C1` (configuration not stated), with 3.99%; and `CC(C)c1ccc(NC(=O)NC2CCN(CC(=O)Nc3cccc4ccccc34)CC2)cc1`, with 13.1%; and `CNC(=O)C[C@H]1C(=O)N(C2CCCCC2)C[C@@H]1CSC`, with 16.8%. With `Cc1ccccc1Nc1ncnc2c1cnn2C`, the inhibition is 12.2%. Then `O=C(c1ccc(Cl)c(S(=O)(=O)N2CCOCC2)c1)N1CCCC1`, with 3.9%; and `O=C(N1CCCCC1)N1CCN(S(=O)(=O)c2ccc(Cl)cc2)CC1`, with 4.45%.

Regarding `CC(=O)n1c2ccccc2c2nc(NC(C)C)sc21`, the inhibition was 5.24%. Then `C=CCNc1nc2c3ccccc3n(C(C)=O)c2s1`, with 24.6%; and `COc1cc(C(=O)NCc2nnc(SCC(=O)N3CCCCC3)o2)cc(OC)c1OC`, with 6.92%; and `CC1=CC(=O)C=C/C1=C(/c1ccc(O)cc1C)c1ccccc1S(=O)(=O)O`, with 9.36%.

Consider `CC1=C/C(=C(\c2ccc(O)c(C)c2)c2ccccc2S(=O)(=O)O)C=CC1=O`, for which the inhibition is 3.41%. Under `CC1=C/C(=C(/c2ccc(O)c(C)c2)c2ccccc2S(=O)(=O)O)C=CC1=O` stands 19.7%; under `Cc1cc(C(=O)CS(=O)(=O)c2ccccc2)cc(C)c1O`, 10.7%.
